Measurements from PubChem BioAssay (NCI).
Values joined by “and” are separate entries in the source; they are usually repeats but may differ in a detail not shown here. Identical values can stand only once. The panel holds about 83,000 compounds, 20% with a hit somewhere; the sample as a whole holds those more often.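 For each line, cells grew in 96-well plates with the test compound present at a single concentration for 48 hours.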 Active and inactive are the calls of the source. How the source made its calls: active means growth percent below 10; inactive means the rest.

How the values were obtained:
Assay in all cases: NCI-60 one-dose screen, 48 h (100 = growth as untreated, 0 = no growth, -100 = all killed)
Conditions in all cases: 10 µM unless noted
SK-MEL-2 melanoma = test system: SK-MEL-2 melanoma
EKVX NSCLC = test system: EKVX NSCLC
SN12C renal = test system: SN12C renal
UO-31 renal = test system: UO-31 renal
TK-10 renal = test system: TK-10 renal
ACHN renal = test system: ACHN renal
CAKI-1 renal = test system: CAKI-1 renal
A498 renal = test system: A498 renal
CCRF-CEM leukemia = test system: CCRF-CEM leukemia
MOLT-4 leukemia = test system: MOLT-4 leukemia

Measured: growth

O=C(/C=C/c1ccccc1)c1cccs1
inactive: SK-MEL-2 melanoma 105% and 107% | EKVX NSCLC 97.6% and 94.7% | SN12C renal 96.7% and 94.1% | UO-31 renal 88.9% and 94.1% | TK-10 renal 95.5% and 103% | ACHN renal 100% and 110% | CAKI-1 renal 99.9% and 93.7% | A498 renal 94.4% and 91.6% | CCRF-CEM leukemia 82.7% | MOLT-4 leukemia 109% and 96%

Nc1ccc(-c2nc3ccc4[nH]ncc4c3c3c2CCCC3)cc1F
inactive: EKVX NSCLC 33.5% | SN12C renal 27.3% | TK-10 renal 22.1% | ACHN renal 11.6% | CCRF-CEM leukemia 20.5% | MOLT-4 leukemia 18.5%
active: SK-MEL-2 melanoma 6.74% | UO-31 renal -4.24% | CAKI-1 renal 7.39% | A498 renal -0.345%

COc1ccc(-c2nn3c(-c4cc(F)c(Cl)cc4Cl)nnc3s2)cc1
inactive: SK-MEL-2 melanoma 66.8% | EKVX NSCLC 75.4% | SN12C renal 72.5% | UO-31 renal 49.7% | TK-10 renal 105% | ACHN renal 66.7% | CAKI-1 renal 37.7% | A498 renal 65.9% | MOLT-4 leukemia 21.6%
active: CCRF-CEM leukemia 9.61%

CCCCCCCCCCCCCCCCCCOc1cccc(CC(=O)OCC[N+](CC)(CC)CC)c1
inactive: SK-MEL-2 melanoma 84% | EKVX NSCLC 77.7% | SN12C renal 42.8% | UO-31 renal 86.4% | TK-10 renal 67.5% | ACHN renal 90% | CAKI-1 renal 62.7% | A498 renal 89.3% | CCRF-CEM leukemia 32.5% | MOLT-4 leukemia 72%

O=S(=O)(O)c1ccc(N=Nc2ccc(N=Nc3cccc4ccccc34)c(S(=O)(=O)O)c2)cc1
inactive: SK-MEL-2 melanoma 99.8% | EKVX NSCLC 97% | SN12C renal 102% | UO-31 renal 84.1% | TK-10 renal 112% | ACHN renal 97.8% | CAKI-1 renal 97% | A498 renal 90.1% | CCRF-CEM leukemia 101% | MOLT-4 leukemia 108%

COc1nc2ccc(C)cc2cc1/C=[N+](\[O-])c1ccccc1
inactive: SK-MEL-2 melanoma 100% | EKVX NSCLC 77.8% | SN12C renal 90.1% | UO-31 renal 59.4% | TK-10 renal 116% | ACHN renal 83.5% | CAKI-1 renal 82.3% | A498 renal 75.6% | CCRF-CEM leukemia 46.6% | MOLT-4 leukemia 82.8%

CCN1C(=S)N(CC)C2C1NC(=S)N2/N=C/C=C/c1ccccc1 (stereo not given)
active: A498 renal 0.507%
inactive: SK-MEL-2 melanoma 46.7% | EKVX NSCLC 62.5% | SN12C renal 40.8% | UO-31 renal 40% | TK-10 renal 69.2% | ACHN renal 39.3% | CAKI-1 renal 30.4% | CCRF-CEM leukemia 14.7% | MOLT-4 leukemia 26.4%

COCCOc1cc2ncnc(N3CCN(S(=O)(=O)c4ccccc4Cl)CC3)c2cc1OCCOC
inactive: SK-MEL-2 melanoma 88.1% | EKVX NSCLC 90.9% | SN12C renal 105% | UO-31 renal 70% | TK-10 renal 98.9% | ACHN renal 97.5% | CAKI-1 renal 86.6% | A498 renal 54.9% | CCRF-CEM leukemia 79% | MOLT-4 leukemia 65.2%

CCOC(=O)C1=C(C)N=C2SC=C(c3ccc(F)cc3)N2[C@H]1c1cn(-c2ccccc2)nc1-c1ccc(Cl)cc1
inactive: SK-MEL-2 melanoma 97.4% | EKVX NSCLC 88.4% | SN12C renal 98.6% | UO-31 renal 85.1% | TK-10 renal 93.6% | ACHN renal 101% | CAKI-1 renal 84.1% | A498 renal 89.7% | CCRF-CEM leukemia 95.5% | MOLT-4 leukemia 78.3%

C[N+]1=C(/C=C\C=C\c2ccccc2)C(C)(C)c2ccccc21
active: SN12C renal -2.25% | CCRF-CEM leukemia -8.67% | MOLT-4 leukemia 0.0688%
inactive: SK-MEL-2 melanoma 10.9% | EKVX NSCLC 31.5% | UO-31 renal 39.3% | TK-10 renal 50.3% | ACHN renal 43.8% | CAKI-1 renal 38.4% | A498 renal 61.2%

O=C1/C(=C/c2ccc(F)c(F)c2)CN(C(=O)C(Cl)Cl)C/C1=C\c1ccc(F)c(F)c1
active: SK-MEL-2 melanoma -53.4% | EKVX NSCLC -93.7% | SN12C renal -75.3% | UO-31 renal -97.9% | TK-10 renal -94.6% | ACHN renal -100% | CAKI-1 renal -92.1% | A498 renal -96.8% | CCRF-CEM leukemia -3.13% | MOLT-4 leukemia -21%

N=C1/C(=C2\NC3C=CC=CC3S2)C(c2ccc(Cl)cc2)C2C(=O)N(c3ccccc3)C(=S)N12 (stereo not given)
inactive: SK-MEL-2 melanoma 107% | EKVX NSCLC 104% | SN12C renal 99.7% | UO-31 renal 81.6% | TK-10 renal 123% | ACHN renal 103% | CAKI-1 renal 99.6% | A498 renal 116% | CCRF-CEM leukemia 101% | MOLT-4 leukemia 88.3%

CN1CCN(CCNC(=O)c2cccc(CN3c4cccc5c4C(=Cc4cccnc43)N(C)C5=O)c2)CC1
inactive: SK-MEL-2 melanoma 62% | EKVX NSCLC 40.8% | SN12C renal 42.8% | UO-31 renal 14.3% | TK-10 renal 25.4% | ACHN renal 23.5% | A498 renal 30.9% | CCRF-CEM leukemia 47% | MOLT-4 leukemia 47.4%
active: CAKI-1 renal 8.78%

O=C([C@H]1C[C@H]1c1ccc(S(F)(F)(F)(F)F)cc1)N1CCN(c2cc(Cl)ccc2C(F)(F)F)CC1
inactive: SK-MEL-2 melanoma 91.7% | EKVX NSCLC 91.9% | SN12C renal 101% | UO-31 renal 67.8% | TK-10 renal 93.6% | ACHN renal 93.4% | CAKI-1 renal 67.3% | A498 renal 94.4% | CCRF-CEM leukemia 96.4% | MOLT-4 leukemia 76.9%

COc1cc(/C=C2\CCC/C(=C\c3cc(CN4CCCC4)c(O)c(OC)c3)C2=O)cc(CN2CCCC2)c1O
active: MOLT-4 leukemia 4.58%
inactive: SK-MEL-2 melanoma 82.6% | EKVX NSCLC 32.4% | SN12C renal 30.3% | UO-31 renal 47.4% | TK-10 renal 70.1% | ACHN renal 48.2% | CAKI-1 renal 55.2% | A498 renal 85.3% | CCRF-CEM leukemia 17.6%

[2H]C([2H])([2H])Oc1cc(F)ccc1/C=C/C(=O)/C=C(/C=C/c1ccc(F)cc1OC([2H])([2H])[2H])OB(F)F
inactive: SK-MEL-2 melanoma 48% | EKVX NSCLC 76.6% | SN12C renal 42.6% | UO-31 renal 49.5% | TK-10 renal 43.6% | ACHN renal 14.8% | CAKI-1 renal 18.2% | A498 renal 89%
active: CCRF-CEM leukemia 2.38% | MOLT-4 leukemia 1.25%

Nc1c(C(=O)Nc2ccncc2)sc2nc3c(cc12)CCCCCCCC3
active: SK-MEL-2 melanoma -86.7% | EKVX NSCLC -31.2% | SN12C renal -65.1% | UO-31 renal -95% | TK-10 renal -75.6% | ACHN renal -98.8% | CAKI-1 renal -94.8% | A498 renal -9% | CCRF-CEM leukemia -37.9% | MOLT-4 leukemia -40.6%

N#C/C(=C\c1ccccc1Cl)c1cc2ccccc2[nH]1
active: CCRF-CEM leukemia -4.12%
inactive: SK-MEL-2 melanoma 114% | EKVX NSCLC 77.1% | SN12C renal 92.4% | UO-31 renal 69.7% | TK-10 renal 130% | ACHN renal 84.7% | CAKI-1 renal 73.1% | A498 renal 98.6% | MOLT-4 leukemia 77.1%

CC1=CC(C)(C)NC(=S)N1c1ccc(Cl)cc1
inactive: SK-MEL-2 melanoma 101% and 94.3% | EKVX NSCLC 91.5% and 106% | SN12C renal 95.6% and 99% | UO-31 renal 82.2% | TK-10 renal 99.7% and 98.7% | ACHN renal 94.7% and 99.9% | CAKI-1 renal 91.6% and 97.8% | A498 renal 104% | CCRF-CEM leukemia 105% and 89.1% | MOLT-4 leukemia 95% and 96.8%

CN1CCN(c2ccc(/C=C/C(=O)c3ccc(O)cc3)cc2)CC1
inactive: SK-MEL-2 melanoma 102% | EKVX NSCLC 83.7% | SN12C renal 94.1% | UO-31 renal 85.3% | TK-10 renal 122% | ACHN renal 105% | CAKI-1 renal 98.9% | A498 renal 82.9% | CCRF-CEM leukemia 102% | MOLT-4 leukemia 95%

O=C1N=c2ccccc2=C1c1sc(=S)n(C2CC(=O)N(c3ccc(Cl)cc3)C2=O)c1O (stereo not given)
inactive: SK-MEL-2 melanoma 102% | EKVX NSCLC 101% | SN12C renal 94.9% | UO-31 renal 68.5% | TK-10 renal 129% | ACHN renal 93.9% | CAKI-1 renal 87.6% | A498 renal 114% | CCRF-CEM leukemia 83.8% | MOLT-4 leukemia 97.7%

Nc1nc2ccccc2c2c(=O)c3ccc(Cl)cc3sc12
inactive: SK-MEL-2 melanoma 106% | EKVX NSCLC 89.2% | SN12C renal 91.3% | UO-31 renal 96.1% | TK-10 renal 130% | ACHN renal 83.6% | CAKI-1 renal 89% | A498 renal 99.7% | CCRF-CEM leukemia 94.5% | MOLT-4 leukemia 93.6%

CCn1cc(C(=O)NN=C2CCCC2)c(=O)c2ccc(C)nc21
inactive: SK-MEL-2 melanoma 96.5% | EKVX NSCLC 88.8% | SN12C renal 81% | UO-31 renal 81.3% | TK-10 renal 100% | ACHN renal 86.6% | CAKI-1 renal 84.2% | A498 renal 66.7% | CCRF-CEM leukemia 89.7% | MOLT-4 leukemia 100%

CCN(C(=O)N1CCN(c2cc3c(cc2F)c(=O)c(C(=O)O)cn3C2CC2)CC1)c1nc(-c2ccccc2)cs1
inactive: SK-MEL-2 melanoma 45.9% | EKVX NSCLC 31% | TK-10 renal 40.9% | CAKI-1 renal 29.4% | CCRF-CEM leukemia 18.1% | MOLT-4 leukemia 14.7%
active: SN12C renal 5.8% | UO-31 renal 1.81% | ACHN renal 8.64% | A498 renal 5.67%
